Assay outcomes (PubChem BioAssay)
This excerpt belongs to a sample that is enriched for hits.
FECH block – inhibitors of human ferrochelatase; hit rate 3.3% among 20,000; purified FECH, Ni-mesoporphyrin absorbance 550 nm; calls only at 10 µM (by protocol); AID 1671448;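 active = enzyme reaction rate more than 3 SD below the solvent-only control wells on the same plate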;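 also: lower slope than DMSO wells means FECH inhibition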
Target sequence (P22830 whole entry, looked up): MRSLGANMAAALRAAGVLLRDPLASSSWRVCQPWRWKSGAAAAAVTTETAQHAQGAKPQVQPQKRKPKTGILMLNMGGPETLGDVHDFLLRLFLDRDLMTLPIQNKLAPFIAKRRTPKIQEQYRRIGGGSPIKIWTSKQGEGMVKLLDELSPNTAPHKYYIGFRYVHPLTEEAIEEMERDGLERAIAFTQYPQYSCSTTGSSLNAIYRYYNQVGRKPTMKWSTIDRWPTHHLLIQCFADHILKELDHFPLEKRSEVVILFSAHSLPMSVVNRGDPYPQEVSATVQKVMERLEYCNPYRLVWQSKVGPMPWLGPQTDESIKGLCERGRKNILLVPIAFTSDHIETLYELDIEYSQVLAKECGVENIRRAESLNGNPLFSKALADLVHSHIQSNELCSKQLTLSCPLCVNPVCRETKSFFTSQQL
Active calls of the source: *; i = inactive; + = active, no number.

SMILES | FECH block
Cn1ccnc1-c1ccc(N2CCC(n3nccc3NC(=O)C3CC3)CC2)nn1 | i
O=C(NCc1ccccn1)C1(Oc2cccc3ncccc23)CCNCC1 | i
Cc1cc(C)n2c(SCc3cc(=O)n4oc(C)cc4n3)nnc2n1 | i
CCCc1c(C)nc2ncnn2c1Sc1ccc(NC(=O)c2c(OC)cccc2OC)cc1 | i
CCN(Cc1ccc(Cl)cc1)C(=O)c1ccc(Cl)cn1 | i
Cc1cnc(CN(C)CC(=O)Nc2cccc(F)c2C)[nH]1 | +
O=C(Cc1cccc(Cl)c1)NCCn1c(CCc2ccccc2)nc2cccnc21 | i
Cn1c(=O)c(C(=O)Nc2ccccn2)nc2ccccc21 | +
CN1CCC2(CC1)CN(C(=O)CNC(N)=O)CCCN2C | i
CN1CCN(CCNC(=O)C2CCN(c3ncnc4c3nc3n4CCCCC3)CC2)CC1 | i
NC1(C(=O)O)CCN(Cc2cc(Cl)cc(Cl)c2)C1 (configuration not stated) | i
CCn1nc(C)c(NC(=O)CN2CCC(O)(c3ccc(Cl)cc3)CC2)c1C | i
COc1ccc(-c2cc(N3CCN(S(=O)(=O)c4ccc(C)c(C)c4)CC3)ncn2)cc1 | i
O=C(O)c1cccc(CC2CCN(Cc3cnc(-c4ccccn4)nc3)C2)c1 (configuration not stated) | i
Cc1nsc(NC(=O)N2CCN(Cc3ccc(F)cc3)C(=O)C2)n1 | i
COc1ccc(Cl)cc1NCc1cc(=O)n2[nH]c(-c3ccc(C(C)(C)C)cc3)nc2n1 | +
Cc1cc(C)n2nc(CN(C(=O)C3CCCCC3)c3ccc(F)cc3)nc2n1 | i
CC(C)CCn1c(CN2[C@@H]3CC[C@H]2CNC(=O)C3)nc2ccccc21 | i
Cc1cc(Sc2ccccc2NC(=O)c2ccccc2Cl)n2nc(-c3ccccc3)nc2n1 | i
Cc1cc(C)c(Cn2c(=O)c3cnc(C)nc3n(C)c2=O)c(C)c1 | i
CCCC(=O)N(Cc1nc2nc(C)cc(C)n2n1)c1ccccc1 | +
CCC1=C(c2ccc(OC)cc2)S(=O)(=O)N(CC(=O)NCCc2ccccc2Cl)C1=O | i
CCC(C)NS(=O)(=O)c1cc(C(=O)N2CCCC2)cs1 (configuration not stated) | i
Cc1ccc(NC(=O)CNCCNc2ncccc2C)c(C)c1 | +
CCc1cc(CN(C)C(=O)CN2CCOc3ccccc3C2)on1 | i
SMILES | FECH block
O=C(NC1CC1)c1ccnc(/C=C/c2ccccc2)c1 | i
Cc1ccnc(C(NC(=O)c2cccc(-n3cccn3)c2)C2CC2)c1 (configuration not stated) | i
Cn1ncc2c(NCCNC(=O)c3cccnc3)nc(C(C)(C)C)nc21 | i
OCCNc1ccc(-c2cc3ccccc3o2)nn1 | i
O=C(c1ccc(Cl)cc1)N1CCN(S(=O)(=O)c2cc3c4c(c2)CCN4C(=O)CC3)CC1 | i
O=c1c2c(nc3nc(CNc4cccc(Cl)c4)[nH]n13)CCC2 | +
Cc1c(C(=O)N2CCC(C)CC2)c(S(=O)(=O)Nc2ccc(S(N)(=O)=O)cc2)c(C)n1C | i
NS(=O)(=O)c1ccc(CCNC(=O)CCn2cnc3c([nH]c4ccc(F)cc43)c2=O)cc1 | i
O=C(Nc1nc2n(n1)C(c1c(F)cccc1Cl)C=C(c1ccccc1)N2)c1ccco1 (configuration not stated) | i
CCn1nc(C)c(CN(CCOC)C(=O)c2ccnc3ccccc23)c1C | i
COc1ccc2[nH]c(C(=O)N3CCC(Nc4ncccn4)CC3)c(C)c2c1 | i
COc1ccc(CNC(=O)CN2CCCN(Cc3ccccc3Cl)S2(=O)=O)cc1 | i
CN(Cc1ccc(C(=O)Nc2ccc3c(c2)ncn3C)cc1)Cc1cnccn1 | i
CN(CCC(C)(C)O)Cc1cccc(Cl)c1F | +
Cc1ccc(N(Cc2nc3nc(C)cc(C)n3n2)S(=O)(=O)c2ccc(C)cc2)cc1 | i
COc1ccc(NC(=O)N2CCC(n3cnc4cccnc43)CC2)cc1OC | i
Cc1cccc(C)c1NCc1cc(=O)n2[nH]c(-c3ccc(C(C)(C)C)cc3)nc2n1 | +
Cc1cc(C)n(CCCN(C)c2cc(N(C)C)ncn2)n1 | i
Cc1ccc(-c2nc3cccnc3n2CCNS(=O)(=O)c2ccc(C)cc2)cc1 | i
Cc1cccc(N(Cc2nc3nc(C)cc(C)n3n2)C(=O)c2ccccc2)c1 | i
CCN(CC)c1nc(Nc2ccc(OC)cc2)c2cnn(-c3ccccc3)c2n1 | +
O=S(=O)(NCCn1c(-c2ccccc2)nc2cccnc21)c1ccc(Cl)cc1 | i
NC(=O)c1ccc(NC(=O)c2ccc(=O)n(Cc3ccc(Cl)cc3)c2)cc1 | i
CN1C(=O)c2cc(C(=O)NCCc3ccco3)nn2CC1(C)C(=O)NCc1ccc(F)cc1 (configuration not stated) | i
CC(=O)c1cccc(Nc2cc(-c3ccc(C)cc3)nc(C)n2)c1 | i
SMILES | FECH block
O=C(c1cn(CC2CCCNC2)nn1)N1CCc2[nH]ncc2C1 (configuration not stated) | i
Cc1cccc(NC(=O)c2ccc(CNc3nc4nc(C)cc(=O)n4[nH]3)cc2)c1 | i
CCC(=O)Nc1ccccc1-c1nnc(SCC(=O)Nc2ccc(C)cc2C)[nH]c1=O | i
O=C1OCCCN1CCn1cnc(-c2ccccc2)c1-c1cccnc1 | i
Cc1ccc(NC(C)(C)C(=O)N[C@H]2C[C@H]3C(=O)NCC(=O)N3C2)cc1 | i
CCc1nc2nc(C)c(NC(=O)Nc3cccc(C)c3)c(=O)n2[nH]1 | i
CN1CCn2nc(C(=O)NCCSc3nccn3C)cc2C1 | i
Cc1cccc(NCc2nc3nc(C)c(Cc4ccc(Cl)cc4)c(=O)n3[nH]2)c1C | +
CS(=O)(=O)Nc1nc2n(n1)C(c1ccccc1Cl)C=C(c1ccc(Br)cc1)N2 (configuration not stated) | i
Cc1ccc(Cl)cc1NCc1cc(=O)n2[nH]c(NCc3ccccc3)nc2n1 | +
CCCc1c(C)nc2ncnn2c1Sc1ccccc1NC(=O)c1ccc(F)cc1 | i
CC(C)c1noc(C2CCN(C(=O)CCc3c[nH]c4ccccc34)CC2)n1 | i
CCc1ccccc1NCc1cc(=O)n2[nH]c(NCc3ccccc3)nc2n1 | i
CCc1cccc(C)c1NC(=O)CN1CCCN(Cc2ccc(C)cc2)S1(=O)=O | i
COc1ccc(CNc2nc3nc(CNc4ccccc4C)cc(=O)n3[nH]2)cc1 | i
COc1ccc(CNc2nc3nc(CNc4cccc(Cl)c4)cc(=O)n3[nH]2)cc1 | i
CN(CCCNC(=O)c1cccn1-c1nnc(N2CCCCC2)s1)c1ccccc1 | i
Cc1ccc(-c2nc(C)cc(OCC(=O)Nc3ccc(C)c(F)c3)n2)cc1 | +
c1ccc2c(CN3CCCCC3CCn3ccnc3)ccnc2c1 (configuration not stated) | +
CCCc1cc(=O)n2[nH]c(CNc3ccc(CC)cc3)nc2n1 | i
Cc1ccccc1OCC(=O)Nc1ccc(C)c(OCc2cc(=O)n3cccc(C)c3n2)c1 | +
